The panel holds about 79,000 compounds, 15% with a hit somewhere; the sample as a whole holds those more often. A number with no mark means an inactive call. Activity calls are given as the source filed them. No stated cut-off is given here; in the data, active means growth inhibition above about 70%; inactive means the rest.

Assay [1] is described as follows: NCI Yeast Anticancer Drug Screen. Data for the rad50 strain (AID 155).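 Further: 0% = growth of vehicle-only cultures of the same strain.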 The following applies: S. cerevisiae rad50 strain growth inhibition; at 50.0 µM; stronger effect = higher value. Summed up: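 Vehicle-treated cultures provide the reference for the growth inhibition reported for compound-exposed, repair-deficient yeast.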
Assay [2] is described as follows: NCI Yeast Anticancer Drug Screen. Data for the mec2-1 strain (AID 157). The following applies: S. cerevisiae mec2-1 strain, at 50.0 µM, stronger effect = higher value. The essentials:
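Compounds were applied to mec2-1 yeast cells. Their growth was then compared with that of vehicle-treated cultures to give growth inhibition.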

The nature of assay [3]: NCI Yeast Anticancer Drug Screen. Data for the sgs1 mgt1 strain (AID 161).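 Further: 0% = growth of cultures given vehicle only.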 The conditions noted are these: S. cerevisiae sgs1 mgt1 strain, at 50.0 µM, stronger effect = higher value. Summed up:
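Percent growth inhibition was derived by comparing compound-exposed mutant yeast with vehicle-exposed cultures. The strain carries alterations in DNA damage repair.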

Assay [4] can be described thus: NCI Yeast Anticancer Drug Screen. Data for the cln2 rad14 strain (AID 165).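 Further: 0% = growth equal to vehicle treated cultures.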 The following applies: S. cerevisiae cln2 rad14 strain, at 50.0 µM, stronger effect = higher value. Summed up:
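Strain: cln2 rad14 yeast, altered in cell cycle control and DNA damage repair. Read-out: growth inhibition vs vehicle.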

A short description of assay [5]: NCI Yeast Anticancer Drug Screen. Data for the bub3 strain (AID 167). The conditions noted are these: S. cerevisiae bub3 mutant strain, at 50.0 µM, stronger effect = higher value. Summed up: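 Mutant yeast screening strain plus compound; vehicle-treated cultures serve as the 0% inhibition reference.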
The nature of assay [6]: NCI Yeast Anticancer Drug Screen. Data for the mlh1 rad18 strain (AID 175). The conditions noted are these: S. cerevisiae mlh1 rad18 strain growth inhibition; at 50.0 µM; stronger effect = higher value. Summed up: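 A repair-deficient yeast strain is exposed to test compound, and growth is scored relative to vehicle-treated controls.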

Regarding `CCOC(=O)NN(C(=O)OCC)c1c(C)cc(C)c(N(NC(=O)OCC)C(=O)OCC)c1C`, the growth inhibition in assay [1] was 1.7%; in assay [2], 7.25%; in assay [3], 12.4%; in assay [4] it was 23.9%; in assay [5], 16.4%; in assay [6] it was 22.6%.
Turning to `O=C(O)CCS.[Cu+2]`, the growth inhibition was -11.8% in assay [1]; -25.3% in assay [2]; -9.05% in assay [3]; -10.7% in assay [4]; -29.9% in assay [5]; -14.8% in assay [6].
Consider `COC(=O)c1c(C(=O)OC)c2ccccn2c1-c1cc(OC)c(Br)c(=O)o1`, for which the growth inhibition was -0.2% in assay [1]; -17.8% in assay [2]; -7.6% in assay [3]; -18.9% in assay [4]; -4.15% in assay [5]; -105% in assay [6].
Take `O=S(=O)(O)c1cc2nonc2c2ccccc12`: the growth inhibition in assay [1] is 2.75%; in assay [2], -0.85%; in assay [3], 12.9%; in assay [4], 9.25%; in assay [5] it was 0.9%; in assay [6], -2.6%.
Regarding `COC(=O)Oc1nn(C(=O)OC)c(=O)c2ccccc12` (tested in a mixture with another compound), the growth inhibition in assay [1] is -5.85%; in assay [2] it was 3.1%; in assay [3], 3%; in assay [4] it was -0.8%; in assay [5], 11.3%; in assay [6], 33.5%.
For the molecule `CC(=O)CC(=O)NCC#N`, the growth inhibition in assay [1] is 27.9%; in assay [2] it was 15.8%; in assay [3], 23.9%; in assay [4], 25.6%; in assay [5] it was 11.8%; in assay [6], 24.6%.
Consider `O=C(NCc1ccccc1)c1ccc([N+](=O)[O-])cc1`, for which the growth inhibition in assay [1] is -7.2%; in assay [2], 13.8%; in assay [3] it was 10.3%; in assay [4] it was -44.2%; in assay [5], 22.8%; in assay [6], 11.7%.
As to `Fc1ccc2nc3ccccc3c(SCCNCCSc3c4ccccc4nc4ccc(F)cc34)c2c1`, the growth inhibition in assay [1] is 43.4%; in assay [2] it was -4.75%; in assay [3] it was 17%; in assay [4], 16.1%; in assay [5] it was 1.5%; in assay [6] it was 35.2%.
`NN1CC(=O)N(c2ccccc2)CC1=O`: the growth inhibition in assay [1] is 0.5%; in assay [2], 4.45%; in assay [3], -0.6%; in assay [4], 42.8%; in assay [5] it was -7.65%; in assay [6] it was 4.7%.
For the molecule `COc1ccc(-c2coc3c4c(c5c(c3c2=O)OC(C)(C)CC5)OC(C)(C)C=C4)cc1OC`, the growth inhibition in assay [1] is 11.3%; in assay [2], 10.8%; in assay [3], 15.7%; in assay [4], 38%; in assay [5], 18.1%; in assay [6], 39.5%.
With `ClCCCCSC1CCCCC1`, the growth inhibition in assay [1] was -5.7%; in assay [2], -9.15%; in assay [3] it was -5.4%; in assay [4], -3.1%; in assay [5], 0.6%; in assay [6] it was -25.1%.
As for `CCOC(=O)CS(=O)(=O)C1CCCCC1c1cc(OC)c(OC)c(OC)c1` (stereo unspecified), the growth inhibition was 3.25% in assay [1]; -3.2% in assay [2]; -5% in assay [3]; -6.7% in assay [4]; 0.6% in assay [5]; 10.4% in assay [6].
On to `O=C(CNC(=O)C(CCC(=O)OCc1ccccc1)NC(=O)OCc1ccccc1)NCC(=O)Oc1ccc([N+](=O)[O-])cc1` (stereo unspecified), for which the growth inhibition in assay [1] was 25.1%; in assay [2], 13.6%; in assay [3], 10.3%; in assay [4] it was 9.3%; in assay [5], 4%; in assay [6], 18.1%.
In the case of `O=S1(=O)C=C(Br)CO1`, the growth inhibition is -4.65% in assay [1]; 1.75% in assay [2]; -2.5% in assay [3]; -17.4% in assay [4]; -20.6% in assay [5]; -15.7% in assay [6].
For `NS(=O)(=O)c1nc(S(=O)(=O)O)c2[nH]cnc2n1`, the growth inhibition in assay [1] is 3.7%; in assay [2] it was -0.35%; in assay [3], -6.75%; in assay [4], -4.2%; in assay [5], -45.3%; in assay [6], 14.2%.
Turning to `COC(=O)C1(Cc2ccccc2)Cc2cc3c(cc2C1=O)CCC3` (stereo unspecified), the growth inhibition in assay [1] was 20.9%; in assay [2], 3.75%; in assay [3] it was 8.5%; in assay [4], 2.2%; in assay [5] it was 34.8%; in assay [6], -7.65%.
With `CC(=O)OCCS(=O)(=O)c1c(Cl)c(Cl)c(Cl)c(Cl)c1Cl`, the growth inhibition is 95.7% (active) in assay [1]; 97.4% (active) in assay [2]; 98.9% (active) in assay [3]; 93.8% (active) in assay [4]; 95.7% (active) in assay [5]; 97.8% (active) in assay [6].
In the case of `CN1C(=O)C2(C=CCCC2)c2ccccc21` (stereo unspecified), the growth inhibition in assay [1] was -10.5%; in assay [2] it was -8.4%; in assay [3], -0.7%; in assay [4], -14.3%; in assay [5], -0.5%; in assay [6], -10.4%.
In the case of `Oc1ccc(Cl)cc1-c1cc(-c2ccccc2)nc(=S)[nH]1`, the growth inhibition in assay [1] was -12.7%; in assay [2], -34.8%; in assay [3] it was -17.6%; in assay [4], -0.2%; in assay [5], -1.3%; in assay [6] it was -3.6%.
In the case of `NC(=O)C(CC(=O)O)NC(=O)c1ccccc1` (stereo unspecified), the growth inhibition in assay [1] is 8.05%; in assay [2], 1.15%; in assay [3], 3.45%; in assay [4], -35%; in assay [5], -10.7%; in assay [6], 10.1%.
Consider `CC1=C(C#N)C(C)(C)c2ccccc21`, for which the growth inhibition in assay [1] was 19.9%; in assay [2], -10.9%; in assay [3] it was 1.9%; in assay [4], -25.9%; in assay [5], 10%; in assay [6], -13.2%.

Values taken from PubChem BioAssay (NCI).
